The values below come from PubChem BioAssay (NCI).

The panel holds about 79,000 compounds, 15% with a hit somewhere; the sample as a whole holds those more often. Unmarked numbers belong to inactive results. The source made the active and inactive calls. Rule as the data show it: active = growth inhibition above about 70%; inactive = the rest.

One experiment in a line: NCI Yeast Anticancer Drug Screen. Data for the sgs1 mgt1 strain (AID 161).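 Also: 0% = growth of cultures given vehicle only.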 As to conditions: S. cerevisiae sgs1 mgt1 strain, at 50.0 µM, active compounds read high. A digest of the protocol:
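Inhibition of yeast growth, normalised to vehicle-treated controls, is reported for a strain bearing genetic alterations in DNA damage repair.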
On to `COC(OC)(c1ccccc1)C(Br)Br`, for which the growth inhibition was 89.3% (active).
The same measure, in the same setting: under `Cc1ccc(S(=O)(=O)OCCc2ccc(Cl)cc2)cc1` stands -10.4%; under `O=C(CC(=O)c1ccncc1)c1ccccc1`, 97% (active).
As for `CCN1CCC(O)(/C=C/c2ccccc2)C(C(=O)/C=C/c2ccccc2)C1` (stereo not given), the growth inhibition was 97.8% (active).
Same read-out and setting: the same measure for `O=C(O)c1cc(Br)ccc1OCc1ccc(Cl)cc1`: 58%; for `Cc1ccc(C2COc3cc(O)c(O)cc3C2)cc1` (stereo not given): 99.5% (active).
Same read-out and setting: under `COC(=O)c1c2oc3c(C(=O)OC)cccc3nc-2cc(N)c1=O` stands 8.8%; under `CC(=O)NCCN(C)C`, 84.1% (active); under `N=c1scc(-c2ccccc2)n1/N=C/c1cccnc1`, 96.5% (active).
On the same count and under the same terms, under `C(=C/c1ccccc1)/C=N/Nc1ccccc1` stands -23.8%.
As to `OC(Cc1ccc(Br)cc1)CN1CCC(c2ccccc2)CC1` (stereo not given), the growth inhibition was 82.8% (active).
Still for that read-out and setting: the same measure for `O=C1C(Cl)=C(Nc2ccc(S(=O)(=O)O)cc2)C(=O)c2ccccc21`: 99.6% (active); for `CC1(CO)CCCC2(C)C3=C(CCCC3)CCC12` (stereo not given): 46.1%; for `Cc1cc2nc(CC(=O)c3ccc4ccccc4c3)c(=O)[nH]c2cc1C`: 88.3% (active).
Same read-out and setting: the same measure for `CN(CCO)CCn1cnc2c1c(=O)n(C)c(=O)n2C`: 1.65%; for `O=C1c2ccccc2CC(Br)c2ccccc21` (stereo not given): 81.8% (active); for `Cc1cccc2c(CBr)cc(=O)[nH]c12`: 84.3% (active).
Same read-out and setting: the same measure for `CC(=O)CC1CCC(=O)/C=C/C(=O)OC(CC(C)=O)CCC(=O)/C=C/C(=O)O1` (stereo not given): -6.3%; for `CCN(CC)CC(O)c1c(-c2ccccc2)c(-c2ccccc2)c2n1CCC2` (stereo not given): 56.7%; for `CC1(C)CC[C@]2(C(=O)O)[C@H](O)C[C@]3(C)C(=CC[C@@H]4[C@@]5(C)CC[C@H](OC6OCC(O)C(O)C6OC6OCC(O)C(O)C6OC6OCC(O)C(O)C6O)C(C)(C)[C@@H]5CC[C@]43C)[C@@H]2C1` (stereo not given in full): -13.4%.
Turning to `Cc1ccc(NC(=O)/C(CC(=O)c2sc(Nc3ccc(Cl)c(Cl)c3)nc2C)=N\Nc2ccc([N+](=O)[O-])cc2[N+](=O)[O-])c(C)c1`, the growth inhibition is 94.5% (active).
With `CC(=O)N=C1N(/C=C2\C(=O)Oc3ccccc3C2=O)C(=O)/C(=C/c2ccc(Cl)cc2Cl)N1C`, the growth inhibition was 94.2% (active).
Still for that read-out and setting: the same measure for `COC1OC2COC(c3ccccc3)OC2C(NC(=S)SCc2ccccc2)C1O` (stereo not given): 99.5% (active).
For `O=C(CCN1CCCCC1)N1CCc2c([nH]c3ccccc23)C1c1cccnc1` (stereo not given), the growth inhibition was -5.35%.
Still for that read-out and setting: under `Cc1ccc(Sc2ccc(C)cc2[N+](=O)[O-])c([N+](=O)[O-])c1` stands 66.2%; under `O=c1c2cc3ccccc3cc2c(=O)n2n1CC=CC2`, 22%; under `ClC(Cl)=C1C(=C(Cl)Cl)C(Cl)(Cl)C1(Cl)Cl`, 92% (active).
The same measure, in the same setting: the same measure for `Cc1c(C(=O)N(CCO)CCO)[n+](=O)c2ccccc2n1[O-]`: 14.7%; for `CN(C)c1cc(N(C)C)c2cc(-c3ccccc3)sc2n1`: 94.6% (active).
With `O=C(Nc1ccccc1O)/C(Cl)=C/Cl`, the growth inhibition was 78.8% (active).
As for `Cc1ccccc1SCc1nc2ccccc2c(C)[n+]1[O-]`, the growth inhibition was 58.7%.
On the same count and under the same terms, the same measure for `Oc1ccc2c(ccc3ccccc32)c1`: 99.4% (active); for `O=C1c2ccccc2C(=O)N1C(=NCc1ccccc1)c1ccccc1`: 64%.
Regarding `Cc1cc(Cl)cc2c1OCN(C)C2`, the growth inhibition was 98.8% (active).
The same measure, in the same setting: under `CC(C)C(=O)/C=C/c1ccc(Cl)cc1Cl` stands 69.6%; under `CC(C)C(=O)c1ccc([N+](=O)[O-])o1`, 97.7% (active); under `CSc1c(S(C)=O)c2ccccc2n1C` (stereo not given), -22.2%.
Regarding `O=C(CCCCN1CCN2c3ccccc3CCC2C1)c1ccccc1` (stereo not given), the growth inhibition was 94.4% (active).
The same measure, in the same setting: the same measure for `COC(=O)c1ccc(C)cc1CC1Cc2cc(C)ccc2C1=O` (stereo not given): 73.9% (active); for `Cc1cc(Nc2ccc(N=Nc3ccc(O)c4ncccc34)cc2)nc(C)n1`: 47.9%.

Another experiment in a line: NCI Yeast Anticancer Drug Screen. Data for the cln2 rad14 strain (AID 165).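 Also: 0% = growth equal to vehicle treated cultures.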 As to conditions: S. cerevisiae cln2 rad14 strain, at 5.0 µM (retest, dose inferred, filed as 0.5), active compounds read high. A digest of the protocol:
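The screen exposed genetically defined yeast (cln2 rad14) to test compounds and scored growth inhibition relative to vehicle-treated controls.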
As for `COC(OC)(c1ccccc1)C(Br)Br`, the growth inhibition was -7%.
With `Cc1ccc(S(=O)(=O)OCCc2ccc(Cl)cc2)cc1`, the growth inhibition was -15%.
On the same count and under the same terms, the same measure for `O=C(CC(=O)c1ccncc1)c1ccccc1`: -16%; for `CCN1CCC(O)(/C=C/c2ccccc2)C(C(=O)/C=C/c2ccccc2)C1` (stereo not given): 13%; for `O=C(O)c1cc(Br)ccc1OCc1ccc(Cl)cc1`: -13%.
The same measure, in the same setting: the same measure for `Cc1ccc(C2COc3cc(O)c(O)cc3C2)cc1` (stereo not given): 11%.
Same read-out and setting: under `COC(=O)c1c2oc3c(C(=O)OC)cccc3nc-2cc(N)c1=O` stands -5%; under `CC(=O)NCCN(C)C`, -2%.
Turning to `N=c1scc(-c2ccccc2)n1/N=C/c1cccnc1`, the growth inhibition was 11%.
Still for that read-out and setting: under `C(=C/c1ccccc1)/C=N/Nc1ccccc1` stands -61%.
On the same count and under the same terms, under `OC(Cc1ccc(Br)cc1)CN1CCC(c2ccccc2)CC1` (stereo not given) stands 87% (active).
Same read-out and setting: under `O=C1C(Cl)=C(Nc2ccc(S(=O)(=O)O)cc2)C(=O)c2ccccc21` stands 12%; under `CC1(CO)CCCC2(C)C3=C(CCCC3)CCC12` (stereo not given), -60%; under `Cc1cc2nc(CC(=O)c3ccc4ccccc4c3)c(=O)[nH]c2cc1C`, -17%.
Turning to `CN(CCO)CCn1cnc2c1c(=O)n(C)c(=O)n2C`, the growth inhibition is -15%.
Still for that read-out and setting: the same measure for `O=C1c2ccccc2CC(Br)c2ccccc21` (stereo not given): -77%; for `Cc1cccc2c(CBr)cc(=O)[nH]c12`: 4%; for `CC(=O)CC1CCC(=O)/C=C/C(=O)OC(CC(C)=O)CCC(=O)/C=C/C(=O)O1` (stereo not given): 5%.
The same measure, in the same setting: under `CCN(CC)CC(O)c1c(-c2ccccc2)c(-c2ccccc2)c2n1CCC2` (stereo not given) stands -11%.
Consider `CC1(C)CC[C@]2(C(=O)O)[C@H](O)C[C@]3(C)C(=CC[C@@H]4[C@@]5(C)CC[C@H](OC6OCC(O)C(O)C6OC6OCC(O)C(O)C6OC6OCC(O)C(O)C6O)C(C)(C)[C@@H]5CC[C@]43C)[C@@H]2C1` (stereo not given in full), for which the growth inhibition was 14%.
On the same count and under the same terms, the same measure for `Cc1ccc(NC(=O)/C(CC(=O)c2sc(Nc3ccc(Cl)c(Cl)c3)nc2C)=N\Nc2ccc([N+](=O)[O-])cc2[N+](=O)[O-])c(C)c1`: 0%; for `CC(=O)N=C1N(/C=C2\C(=O)Oc3ccccc3C2=O)C(=O)/C(=C/c2ccc(Cl)cc2Cl)N1C`: -3%.
Regarding `COC1OC2COC(c3ccccc3)OC2C(NC(=S)SCc2ccccc2)C1O` (stereo not given), the growth inhibition is 3%.
Same read-out and setting: the same measure for `O=C(CCN1CCCCC1)N1CCc2c([nH]c3ccccc23)C1c1cccnc1` (stereo not given): 5%; for `Cc1ccc(Sc2ccc(C)cc2[N+](=O)[O-])c([N+](=O)[O-])c1`: 39%.
On the same count and under the same terms, under `O=c1c2cc3ccccc3cc2c(=O)n2n1CC=CC2` stands 4%.
`ClC(Cl)=C1C(=C(Cl)Cl)C(Cl)(Cl)C1(Cl)Cl`: the growth inhibition is 55%.
Take `Cc1c(C(=O)N(CCO)CCO)[n+](=O)c2ccccc2n1[O-]`: the growth inhibition was 1%.
Same read-out and setting: under `CN(C)c1cc(N(C)C)c2cc(-c3ccccc3)sc2n1` stands -11%; under `O=C(Nc1ccccc1O)/C(Cl)=C/Cl`, -67%; under `Cc1ccccc1SCc1nc2ccccc2c(C)[n+]1[O-]`, -1%.
Regarding `Oc1ccc2c(ccc3ccccc32)c1`, the growth inhibition was -3%.
On the same count and under the same terms, under `O=C1c2ccccc2C(=O)N1C(=NCc1ccccc1)c1ccccc1` stands 3%; under `Cc1cc(Cl)cc2c1OCN(C)C2`, -6%; under `CC(C)C(=O)/C=C/c1ccc(Cl)cc1Cl`, 12%.
Still for that read-out and setting: the same measure for `CC(C)C(=O)c1ccc([N+](=O)[O-])o1`: -3%; for `CSc1c(S(C)=O)c2ccccc2n1C` (stereo not given): 25%.
In the case of `O=C(CCCCN1CCN2c3ccccc3CCC2C1)c1ccccc1` (stereo not given), the growth inhibition was -2%.
Still for that read-out and setting: the same measure for `COC(=O)c1ccc(C)cc1CC1Cc2cc(C)ccc2C1=O` (stereo not given): 21%.
Still for that read-out and setting: under `Cc1cc(Nc2ccc(N=Nc3ccc(O)c4ncccc34)cc2)nc(C)n1` stands -41%.
